# Assay outcomes: PubChem, National Center for Advancing Translational Sciences (NCATS)
# nsP2pro primary: Primary qHTS for inhibitors of NSP2Pro chikungunya virus (CHIKV); AID 1964107, 2024; Polyprotein P1234 (Chikungunya virus (strain S27-African prototype)), Q8JUX6; FRET peptide cleavage, nsP2pro, fluorescence 1 h; hit rate 1.1% among 31,000; Potency, µM (series often up to 24.9 µM), for inactives: at the top dose activity change, negative = inhibition, hits mostly inhibitors; calls by dose curve; also: nearly all actives have a fitted effect of over 60% in size
#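 Recombinant nsP2pro (150 nM) was preincubated with compound 15 min at room temperature in 10 mM Tris-HCl pH 8.0, 0.01% Tween 20. Peptide 2 FRET substrate (2.5 uM) was then added and fluorescence read after 1 h. Seven-point series, up to 25 uM.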
# * hit, by the source's call; i = inactive; [ ] = dose if it differs, or a comment. The sample as a whole holds a higher share of hits than the screen did. % is scaled to controls: 0 for no effect and ±100 for the full control effect; potency is read from the fitted curve at half-maximal effect.
SMILES,nsP2pro primary
Cc1nn(Cc2ccccc2)c(C)c1[C@@H]1C=C[C@@H](NC(=O)c2cccs2)C1,-4.5%[39.2 µM]
O=C(CCl)N1CCC2(CC1)CC(c1cccc(C(F)(F)F)c1)=NO2,-9.1%[39.2 µM]
CCCN1Cc2ccccc2NC(=O)C12CCNC2 (centres undefined),12.6µM*
CCOC(=O)[C@H](CS)NCCN[C@@H](CS)C(=O)OCC,11.1µM*
O=C(COc1ccccc1)N[C@H]1CO[C@H]2[C@@H]1OC[C@@H]2Nc1nccc(-c2cccs2)n1,-12.4%
Cc1cc(C)nc(NC(=S)N2CCN(c3ccc(S(C)(=O)=O)cc3F)CC2)c1,0.4%
CC1=C(C(=O)c2ccccc2)C(c2ccccc2Cl)N=C(Nc2nc3ccccc3o2)N1 (centres undefined),i
CC(C)CC(C(=O)NC(C(=O)OC1CCCC1)c1ccccc1)C(O)C(=O)NO (centres undefined),-19.8%
O=C(O)c1cc(-c2c(-c3ccccc3)nn3ccccc23)n[nH]c1=O,13.1%
CCCOc1ccccc1C(=O)Nc1nc2c(s1)CCCC2,12.6µM*
O=[N+]([O-])c1ccc(O/N=[N+](\[O-])N2CCN(c3ncccn3)CC2)c([N+](=O)[O-])c1,-25.4%
O=C(NCc1ccccc1Cl)c1ccc2nnc(-c3ccoc3)n2c1,11.2µM*
Cc1cc(-c2cnc(Nc3ccc(F)cc3)c3c2CCO3)ccn1,-23.2%[39.2 µM]
O=C(O)c1cc(N=Nc2ccc(O)c(C(=O)O)c2)ccc1O,-17.7%
CC(=O)Nc1sc2c(c1-c1ccc3nc[nH]c3c1)CCNC2,i
COc1ccccc1C(=O)Nc1nc(-c2ccccc2)cs1,-6.4%
COC(=O)C[C@H]1C(C)(C)[C@H](OC(C)=O)C2CC3=C4CC(=O)O[C@@H](c5ccoc5)[C@]4(C)CCC3[C@@]1(C)C2=O (some centres undefined),-2.1%[10 µM]
Nc1nc(NCc2ccc(-c3ccnc(C(F)(F)F)c3)cc2)c2ccccc2n1,-20.0%
N#Cc1cccc(CSc2nc3ncc(Br)cc3[nH]2)c1,-11.0%
O=C1Nc2ccccc2CN(C/C=C/c2ccccc2)C12CCNC2 (centres undefined),-8.2%
O=c1[nH]c(-c2ccc(F)cc2)nc2c1CCN(S(=O)(=O)c1cccs1)C2,0.6%
COc1cc(O)c(C(CC(=O)N2CCC(c3ccccc3)CC2)c2ccc(C)cc2)c(OC)c1 (centres undefined),-3.8%[39.2 µM]
NCCCC[C@@H]1NC(=O)[C@@H](Cc2c[nH]c3ccccc23)NC(=O)[C@H](c2ccccc2)NC(=O)[C@@H]2C[C@@H](OC(=O)NCCN)CN2C(=O)[C@H](Cc2ccccc2)NC(=O)[C@H](Cc2ccc(OCc3ccccc3)cc2)NC1=O,87.6%[10 µM]
CN(C)c1ccc(Nc2c3ccc(NC(=O)CCN4CCCC4)cc3nc3cc(NC(=O)CCN4CCCC4)ccc23)cc1,-22.8%
CC(=O)Nc1sc2c(c1-c1cccnc1)CCNC2,1.3%
SMILES,nsP2pro primary
C=CCc1cccc(CNc2ccc(S(=O)(=O)Nc3nccs3)cc2)c1O,i
Cn1cc(-c2cnc(Nc3ccc(F)c(Cl)c3)c3c2CCO3)cn1,8.91µM*
O=C1N/C(=C\c2ccco2)C(=O)N1Cc1ccccc1,12.6µM*
CCOC(=O)c1[nH]c2c(c1C)C(=S)CC(c1ccco1)C2 (centres undefined),12.6µM*
Cc1cc(C)nc(NC(=S)N2CCN(c3cccc(Cl)c3Cl)CC2)c1,i
CC1=NOC2(CCN(Cc3ccc(Cl)cc3)CC2)C1,i
COCC1CN(C)CC12CCN(Cc1cccnc1)CC2 (centres undefined),4.2%
CCOc1ccc(NC(=O)c2c(NCc3cccnc3)sc3c2CCC(C)C3)cc1 (centres undefined),11.2µM*
O=C1Nc2ccccc2CN(CC2CC2)C12CCNC2 (centres undefined),-7.4%[39.2 µM]
CS(=O)(=O)N1C[C@H]2CCN(C(=O)Cc3ccccc3Cl)C[C@H]21,-2.0%
Cc1cccc(-n2cnc3cc(C(=O)N4CCCC(C)(C)C4)ccc32)c1,-4.1%
CC1=CC(=O)[C@@]2(C(C)C)C[C@@H]12,30.5%
COc1ccc(CN(Cc2ccco2)C(=O)COc2ccccc2Cl)cc1,-16.2%
COc1ccccc1NC(=O)CCCOc1cc(=O)n(C)c2ccccc12,-12.8%
Cc1cc(C)nc(NC(=S)N2CCN(c3cc(Cl)c(Cl)cc3Cl)CC2)c1,1.1%
CC(C)=CCN1Cc2ccccc2NC(=O)C12CCNC2 (centres undefined),10µM*
COC(=O)C1=C(C)NC(C)=C(C(=O)OC(C)C)C1c1cccc2nonc12 (centres undefined),-2.4%
Cc1nc2ccc(Nc3nc(-c4ccncc4)nc4ccccc34)cc2s1,i
COc1c2c(c(C)c3c1C(=O)OC3)O[C@@]1(C)C[C@@H](OC(C)=O)[C@]34O[C@](OC)(CC[C@]3(C)[C@H]1C2)OC4(C)C,-0.8%[10 µM]
